# In the library only some 19% were active in any assay of this set; here they are far more common.
# HT1080 IDH1KD tx = qHTS for induction of synthetic lethality in tumor cells producing 2HG: qHTS for the HT-1080-IDH1KD cell line. HT-1080 IDH1 knockdown viability, ATP luminescence, 48 h. Potency, µM (titrated, usually from 46.1 µM), for the others: at the top dose activity, negative = toxicity, usual class: cytotoxic. 360,000 compounds, 2% hits. AID 686971, 2013;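 also: potency is read from the fitted curve at half-maximal effect; 0% = DMSO wells and -100% = cell-free medium wells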
#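 Assay cells: HT-1080 with IDH1 knockdown, 750 per well, RPMI/5% FBS. Exposure: 48 h at 37 °C following 2 h pre-incubation. Read: CellTiter-Glo luminescence; fitted concentration-response, curve class assigned.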
# TDP1 cell noCPT = qHTS for Inhibitors of human tyrosyl-DNA phosphodiesterase 1 (TDP1): qHTS in cells in absence of CPT; DT40 Tdp1-/- hTDP1 cells, no CPT, ATP luminescence, 48 h; Potency, µM (top dose mostly 46.2 µM), without a hit: top-dose activity change, negative = growth inhibition, most hits filed as inhibitors; 420,000 compounds, 15% hits; AID 686978, 2013; also: potency is read from the fitted curve at half-maximal effect; nearly all actives have a fitted effect of over 55% in size
#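 Chicken DT40 Tdp1-/- cells stably complemented with human TDP1 were seeded at 400 cells/well with DMSO in place of 20 nM camptothecin. After compound pinning, cells grew at least 48 hr at 37 °C; viability read by CellTiter-Glo luminescence.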
# HT1080NT lethal = qHTS for induction of synthetic lethality in tumor cells producing 2HG: qHTS for the HT-1080-NT fibrosarcoma cell line. 360,000 compounds, 1.6% hits. HT-1080-NT fibrosarcoma viability, CellTiter-Glo ATP luminescence, 48 h. Potency, µM (titrated, usually from 46.1 µM), without a hit: top-dose activity, negative = less viability, actives largely listed as cytotoxic. AID 686970, 2013;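 also: NT is the 2HG producing partner of a matched IDH1 knockdown line; potency is read from the fitted curve at half-maximal effect; 0% = DMSO-treated cells and -100% = media-only wells without cells; nearly all actives have a fitted effect of over 55% in size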
#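 750 cells/well, RPMI + 5% FBS; 2 h settle, compound pin-transfer, 48 h at 37 degrees C. CellTiter-Glo 10 min RT, luminescence. Normalized to DMSO and media-only wells.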
# IL1B secr inh = qHTS for Inhibitors of Inflammasome Signaling: IL-1-beta AlphaLISA Primary Screen. 360,000 compounds, 4.7% hits. THP-1 LPS/ATP IL-1B secretion, AlphaLISA, 16 h; stronger effect = lower value. activity change, % at 57.5 µM; in the data active = activity change below about -50%; inconclusive = mostly about -30% to -49%
#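 THP-1 cells pretreated 1 hr with compounds (up to 57.5 uM final), then stimulated with LPS (250 ng/mL final) plus ATP (1.25 mM final); secreted IL-1B measured by AlphaLISA after 16 hr, decreased signal indicating inhibition.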
# TDP1 cell CPT = qHTS for Inhibitors of human tyrosyl-DNA phosphodiesterase 1 (TDP1): qHTS in cells in presence of CPT | chicken DT40 Tdp1-/-;hTDP1 cells + 20 nM CPT, ATP luminescence, 48 h | Potency, µM (doses to about 46.2 µM), without a hit: top-dose activity change, negative = growth inhibition, hits mostly inhibitors | 420,000 compounds, 12% hits | AID 686979, 2013; also: potency is read from the fitted curve at half-maximal effect; nearly all actives have a fitted effect of over 55% in size
#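 Chicken DT40 Tdp1-/- cells stably complemented with human TDP1 were seeded at 400 cells/well in medium containing 20 nM camptothecin, exposed to pin-transferred compounds, and grown at 37 °C for at least 48 hr. Viability was read as ATP luminescence.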
# An asterisk follows results filed as active; ? = inconclusive; · = not tested or not shown; [ ] = another dose, or the depositor's remark. Unless noted, calls follow the shape of the dose curve; as a rule, active = well fitted curve in the direction sought with a large enough effect; inconclusive = small, poorly fitted or top-dose-only effect, or another doubt; inactive = no such curve, though single readings can be large; an effect the other way counts as inactive or inconclusive. Unless noted, % is scaled to controls: 0 for no effect and ±100 for the full control effect.
SMILES,HT1080 IDH1KD tx,TDP1 cell noCPT,HT1080NT lethal,IL1B secr inh,TDP1 cell CPT
CC1(C(=O)NS(=O)(=O)c2ccccc2)CCN1C(=O)CC(c1ccccc1)c1ccccc1 (stereo unspecified),8.8%,?,3.1%,23.1,?
O=C(c1nc(-c2ccc(Cl)cc2)n2c1CCCCC2)N1CCN(c2ccc(F)cc2)CC1,·,10.3µM*,·,·,23.1µM*
Cc1cc(C)cc(NS(=O)(=O)c2ccc(NC(=S)NC(=O)c3cccs3)cc2)c1,?,18.4µM*,?,?,20.6µM*
CCc1nnc(NC(=O)C2CCN(c3ncnc4sc(C)c(C)c34)CC2)s1,6.5%,-14.3%,4.4%,46.2,-21.1%
Cc1ccc(NC(=O)COc2cccnc2[N+](=O)[O-])cc1S(=O)(=O)N1CCOCC1,0.0%,?,-0.2%,26.9,1.7%
N#CC(C#N)=NNc1ccc2cn[nH]c2c1,20.6µM*,4.61µM*,20.6µM*,-86.5*,4.11µM*
COCCCNc1oc(-c2ccc(COc3ccc(Cl)cc3)o2)nc1C#N,·,?,·,·,16.4µM*
Cc1[nH]nc(N)c1-c1ccccc1,-2.1%,-9.5%,-6.0%,?,-5.4%
O=C(NC1CCN(C(=O)NCc2ccccc2)CC1)c1ccc(F)cc1,15.0%,-11.6%,11.1%,18.1,-1.6%
O=C(NCCCN1CCOCC1)c1cc(-c2ccc(Br)cc2)nc2ccccc12,-19.1%,?,-15.0%,-68.3*,?
O=S(=O)(NCc1ccccc1)c1cccc2cccnc12,11.8%,-6.0%,8.8%,19.2,-12.5%
COc1ccccc1/C=C/CN1CCCC(CCC(=O)NCc2ccc(F)c(F)c2)C1 (stereo unspecified),?,?,?,-74.5*,?
COc1ccc(NC(=O)C(c2ccc(C(F)(F)F)cc2)n2c(=O)c(-c3cc4ccccc4[nH]3)nc3ccccc32)cc1 (stereo unspecified),?,?,?,140.6,18.4µM*
COc1ccc(Cn2ccc3nc(C)c(C(=O)NCc4ccc(C)cc4)cc3c2=O)cc1,·,?,·,·,25.9µM*
CCC(C)(C)n1nnnc1CN(Cc1ccco1)Cc1cc2cc3c(cc2[nH]c1=O)OCO3,5.0%,16.4µM*,6.3%,?,20.6µM*
O=C(CCC(=O)N1CCN(c2ccccc2F)CC1)c1ccc(F)cc1,2.8%,?,1.7%,-6.1,0.5%
Cc1cc(F)ccc1NC(=O)C(C(C)C)N1Cc2ccccc2C1=O (stereo unspecified),·,-27.3%,·,·,-12.6%
COC(=O)c1ccc2nc(-c3ccc(C#N)cc3)c(Cc3cccc(Cl)c3)n2c1,-11.5%,20.6µM*,-4.0%,0.0,20.6µM*
CC(=O)NC(C)(c1ccccc1)c1nc(-c2cccc(F)c2)cs1 (stereo unspecified),0.0%,?,5.8%,·,29.1µM*
COc1ccc(CCN2C(=O)c3cccc4c(C(=O)N5CCCCC5)ccc(c34)C2=O)cc1OC,3.6%,?,1.5%,-2.9,16.4µM*
COc1cccc(CN2CC(C(=O)NCCOc3ccccc3)CCC2=O)c1 (stereo unspecified),16.3%,22.0%,6.6%,-1.1,8.6%
Nc1nc(N2CCN(c3ccc(F)cc3)CC2)n[nH]1,0.0%,1.0%,19.8%,21.7,8.9%
O=C(N/N=C/c1ccncc1)c1ccccn1,-14.9%,5.6%,-12.7%,8.4,-10.5%
CCOc1cccc(Nc2nn(-c3ccc(OC(F)(F)F)cc3)nc2C(C)=O)c1,·,-9.9%,·,·,-12.6%
C=CCc1ccc(O)c(-c2ccc(O)c(CC=C)c2)c1,-6.0%,18.4µM*,-1.1%,?,?
SMILES,HT1080 IDH1KD tx,TDP1 cell noCPT,HT1080NT lethal,IL1B secr inh,TDP1 cell CPT
CCOC(=O)/C(=N\O)C1=NC(C)(C)Cc2ccccc21,-1.5%,14.9%,1.5%,-3.8,6.4%
CCCN(CCC)c1cc(Cl)nc(N)n1,-4.8%,-14.5%,3.0%,17.4,0.5%
COc1ccc(CCNS(=O)(=O)c2ccc3c(c2)CC(C)N3C(C)=O)cc1OC (stereo unspecified),-13.0%,?,-9.7%,31.3,-27.5%
C/C(=N\NC(=O)c1nnn(-c2nonc2N)c1CN1CCCCC1)c1ccccc1O,?,13µM*,?,94.7,10.3µM*
CCN1CCN(c2ccc(NC(=O)c3ccc([N+](=O)[O-])o3)cc2Cl)CC1,13µM*,0.517µM*,?,-106.8*,0.581µM*
Oc1ccc([C@@H]2CNCCc3c2cc(O)c(O)c3Cl)cc1,·,29.9µM*,·,·,?
Cc1cc(C)cc(NC(=O)CCn2ccnc2)c1,3.7%,8.6%,4.9%,27.6,17.0%
O=C(O)CSc1c2c(nc3cc(C(=O)Nc4cccc(C(F)(F)F)c4)ccc13)CCC2,-1.1%,17.2%,1.1%,-27.8,2.0%
Cc1ccsc1CN(C(=O)c1oc2ccc(F)cc2c1C)C1CCS(=O)(=O)C1 (stereo unspecified),·,7.31µM*,·,·,11.6µM*
COc1ccc(C(=O)NCCn2cc(SCC(=O)NCc3ccco3)c3ccccc32)cc1,?,5.8µM*,-3.9%,-1.8,7.31µM*
CCN1CCN(c2ccc(Cl)cc2NC(=O)c2ccco2)CC1,-9.1%,?,-19.7%,-62.4*,?
COc1cccc(CNC(=O)CNS(=O)(=O)c2ccc(Br)s2)c1,-2.8%,-3.3%,2.4%,-52.5*,0.9%
Cc1ccc(C)n1-c1nnc(N2CCCC(C(=O)Nc3ccc(C(C)C)cc3)C2)s1 (stereo unspecified),·,13µM*,·,·,20.6µM*
COc1ccc(C(=O)NC2CCN(S(=O)(=O)c3ccc(C)cc3)CC2)cc1,6.0%,2.6%,16.5%,-6.3,-11.3%
O=C1CN(C(=O)Cc2ccc(F)cc2)C(c2ccccc2)c2cc(Cl)ccc2N1 (stereo unspecified),·,18.4µM*,·,·,14.6µM*
